High-throughput results deposited in PubChem BioAssay by several laboratories.
Only some compounds are listed: those with a hit (about 12% of all), similar ones and a draw of the others.
Ins promoter up: insulin promoter activators in MIN6 cells, imaging, high-content screening, mouse beta cells; MIN6 insulin promoter-GFP reporter; active compounds read high; z-score at 5 µM; 190,000 tested, 0.3% active; AID 1625, 2009;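 active = z-score above 3 at 5 µM with at least 500 cells counted in the well; inconclusive = wells under 500 cells, flagged as cytotoxic or low count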
KCC2 mod: KCC2 cotransporter modulators, thallium flux, primary screen, cell-based, HEK293 KCC2, FluoZin-2 fluorescence, MLSMR. Solute carrier family 12 member 5 (Homo sapiens), Q9H2X9. KCC2 cells, thallium flux FluoZin-2 fluorescence. B-score of Tl+ flux slope (higher = more flux/activation; lower = inhibition) at 10 µM. 190,000 tested, 2.2% active. AID 1456, 2008;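 active = thallium flux slope and its plate-corrected score both differing from the plate sample mean at a set confidence after two filtering rounds, in either direction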;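 also: slope of fluorescence scaled to starting intensity during 10 to 20 s after thallium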
INS promoter inh: inhibitors of insulin promoter-driven GFP, primary screen, imaging, TRM-6 cells (human fetal islet line), eGFP reporter, cell count; 130,000 tested, 0.9% active; reporter expression induced with tamoxifen; inhibition, % at 2 µM;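 active = inhibition above the mean plus 3 SD, with well images judged a real hit on visual review, cut at about 60% in these data, passing the limit was not always enough; inconclusive = inhibition over the cutoff but images rejected on review; inactive = inhibition not above the cutoff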
L major viab: Leishmania major promastigote growth inhibition, primary screen; Leishmania major promastigotes, resazurin fluorescence viability; inhibition, % at 10 µM; 200,000 tested, 9% active; in the data active = inhibition above about 50%;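 also: promastigotes grown with compound for 44 hours at 28 °C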
ROMK primary: ROMK potassium channel modulators, primary screen, cell-based, thallium flux, MLSMR library. 130,000 tested, 2% active. Tet-inducible ROMK, thallium flux fluorescence; actives lie on both sides. ATP-sensitive inward rectifier potassium channel 1 (Homo sapiens), P48048. AID 1918, 2009. B-score at 10 µM;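 active = signal ratio slope over the read window, or its plate-corrected B-score, at least 3 SD from the plate mean, either direction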;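 also: B-score of the F/F0 ratio slope over 7 to 12 s after thallium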
Target sequence (P48048 whole entry, looked up): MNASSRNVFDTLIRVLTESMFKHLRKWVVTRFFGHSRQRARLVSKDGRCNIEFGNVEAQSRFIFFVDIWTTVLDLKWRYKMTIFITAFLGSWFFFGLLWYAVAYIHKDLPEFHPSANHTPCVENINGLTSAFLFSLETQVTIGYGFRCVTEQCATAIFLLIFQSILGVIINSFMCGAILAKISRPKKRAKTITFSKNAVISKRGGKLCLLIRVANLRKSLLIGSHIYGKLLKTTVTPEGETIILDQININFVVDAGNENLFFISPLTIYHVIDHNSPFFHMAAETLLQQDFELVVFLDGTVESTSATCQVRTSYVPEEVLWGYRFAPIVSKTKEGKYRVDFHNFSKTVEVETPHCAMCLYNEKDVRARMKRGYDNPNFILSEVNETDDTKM
WT yeast gro inh: growth inhibition of WT strain, primary screen, mitochondrial fusion inhibitor project, WT and mutant strains, chemical genetic; mitochondrial fusion phenotypic screen; 190,000 tested, 2.1% active; inhibition, % at 10 µM; in the data active = inhibition above about 58%; tested in S. cerevisiae
KCC2 sec1: KCC2 modulators in sodium-free buffer, confirmation, cell-based, HEK293 KCC2, thallium flux, secondary assay | shares compounds with KCC2 mod | FluoZin2 fluorescence; active compounds read high | normalised thallium flux (F/F0 slope) at 10 µM | 3,700 tested, 15% active | AID 1713, 2009;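 active = thallium flux slope above the same plate's solvent-only control mean plus 3 SD; inconclusive = the two replicate wells disagree; inactive = no significant difference from solvent-only control wells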
KCC2 bumet counter: thallium flux persisting under bumetanide in KCC2 cells, confirmation, counter-screen for KCC2 modulator project, cell-based, HEK293 KCC2, FluoZin2, secondary assay 3; shares compounds with KCC2 mod; HEK293-KCC2 + bumetanide/ouabain; active compounds read high; normalized thallium flux at 10 µM; 3,700 tested, 49% active; AID 1714, 2009;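 active = thallium entry rate above the same plate's blocked-transporter control wells by more than 3 SD; inconclusive = the two repeat wells disagree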;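 also: raw slope of fluorescence over initial fluorescence between 10 and 20 s after thallium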
KCC2 secondary2: KCC2 modulators without ouabain present, confirmation, cell-based, HEK293 KCC2, thallium flux, FluoZin2, secondary assay 2; shares compounds with KCC2 mod; thallium flux FluoZin2 fluorescence; actives lie on both sides; F/F0 rise rate, 10–20 s post-thallium; normalized thallium flux at 10 µM; 3,700 tested, 23% active; AID 1715, 2009;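 active = thallium flux slope more than 3 SD above or below the plate's solvent-only control mean, mostly below; inconclusive = the two repeat wells disagreed; inactive = no significant shift from solvent-only controls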
HEK293 Tl flux: thallium flux modulation in parental HEK cells, confirmation, counter-screen for KCC2 modulator project, cell-based, counterscreen 1; 3,700 tested, 46% active; thallium flux rate (normalised fluorescence) at 10 µM; shares compounds with KCC2 mod; HEK293 parental cells, thallium flux FluoZin2, ouabain; baseline-ratio fluorescence slope, 10–20 s after thallium; AID 1716, 2009;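 active = thallium flux rate significantly above the same plate's solvent-only control wells, beyond their mean plus 3 SD; inconclusive = the two replicate wells gave conflicting results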
KCC2 ouabain: KCC2 inhibitors and activators, ouabain retest, confirmation, HEK-KCC2 cells; shares compounds with KCC2 mod; HEK293-KCC2, thallium flux FluoZin2 fluorescence; bidirectional: low = inhibitor, high = activator; raw Tl+ flux slope (below DMSO = inhibition, above = activation) at 10 µM; 3,700 tested, 48% active; AID 1717, 2009;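 active = thallium flux slope beyond 3 SD from same-plate DMSO control mean in most replicates, usually higher, sometimes lower; inconclusive = repeat tests gave conflicting results; inactive = no significant difference from controls in most replicates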;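 also: slope of initial-normalized fluorescence between seconds 10 and 20 after thallium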
HEK293 Tl flux2: native HEK Tl+ uptake effects, second counter-screen – HEK cells, counterscreen 2, counter-screen for KCC2 modulator project, confirmation; shares compounds with KCC2 mod; 3,700 tested, 33% active; HEK293 parental, thallium flux FluoZin-2 fluorescence slope; thallium flux slope at 10 µM; AID 1718, 2009;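 active = thallium flux slope above the same plate's solvent-control mean plus 3 SD in both duplicate wells; inconclusive = duplicate wells that disagreed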;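 also: run without ouabain in cells lacking the KCC2 cotransporter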
Each line names hits and unclear results; the compound was inactive in the other large screens (follow-up assays come after a bar, where shown).

COc1cccc(C2=NN(C(=O)c3ccccc3)C(O)(C(F)(F)F)C2)c1 (stereo not given)	KCC2 mod 3.2 | KCC2 sec1 inactive | KCC2 bumet counter 0.018 | KCC2 secondary2 inactive | HEK293 Tl flux 0.012 | KCC2 ouabain inconclusive | HEK293 Tl flux2 inconclusive
COCCNc1nc2c(c(=O)n(C)c(=O)n2C)n1Cc1cccc(C)c1	none (no result: Ins promoter up, INS promoter inh, ROMK primary)
O=[N+]([O-])c1ccccc1/C=C/C=N/n1c(-c2ccc(Cl)cc2)n[nH]c1=S	KCC2 mod 3.62 (no result: ROMK primary) | KCC2 sec1 inactive | KCC2 bumet counter 0.00917 | KCC2 secondary2 inactive | HEK293 Tl flux 0.0103 | KCC2 ouabain inconclusive | HEK293 Tl flux2 0.0123
CN(C)c1ccc(C(=O)c2ccccc2)cc1	none (no result: Ins promoter up, ROMK primary)
S=c1[nH]nc(-c2ccncc2)n1/N=C/C=C/c1ccccc1	none (no result: INS promoter inh, L major viab, WT yeast gro inh)
O=S(=O)(c1ccc(NC(=S)N2CCN(c3ccccc3F)CC2)cc1)N1CCOCC1	none
Cc1cc(/C=N/NS(=O)(=O)c2ccc(F)c(Cl)c2)no1	none (no result: Ins promoter up, INS promoter inh, L major viab, ROMK primary, WT yeast gro inh)
O=C(Cn1nnc2c(cnn2-c2ccc(F)cc2)c1=O)Nc1ccccc1C(F)(F)F	KCC2 mod -3.9 (no result: INS promoter inh) | KCC2 sec1 inactive | KCC2 bumet counter inconclusive | KCC2 secondary2 inactive | HEK293 Tl flux inactive | KCC2 ouabain 0.017 | HEK293 Tl flux2 inactive
CCOC(=O)CC(NC(=O)c1cc2ccccc2oc1=O)c1cccc([N+](=O)[O-])c1 (stereo not given)	none
Cc1noc(C)c1CSCC(=O)OCC(=O)NC1CCCCC1	none (no result: KCC2 mod) | KCC2 sec1 inactive | KCC2 bumet counter inconclusive | KCC2 secondary2 inactive | HEK293 Tl flux inactive | KCC2 ouabain inactive | HEK293 Tl flux2 inactive
CN(C)S(=O)(=O)c1ccc(Cl)c(NC(=O)COC(=O)CN2C(=O)NC(C)(C)C2=O)c1	none
O=C(CSc1ncnc2c1oc1ccccc12)NC1CCCCC1	KCC2 mod -3.75 (no result: INS promoter inh, ROMK primary) | KCC2 sec1 inactive | KCC2 bumet counter inactive | KCC2 secondary2 inconclusive | HEK293 Tl flux inactive | KCC2 ouabain 0.0203 | HEK293 Tl flux2 inactive
COc1ccccc1-c1nc(-c2ccccc2)[nH]c(=O)c1C#N	none (no result: ROMK primary)
CCOC(=O)CNC(=O)CSc1nnc(SCC(=O)NCC(=O)OCC)s1	none
COc1ccccc1NC(=O)CN(Cc1ccco1)C(=O)c1ccc(Cl)nc1	none (no result: INS promoter inh)
O=C(Nc1ccccc1)O/N=C/c1ccccc1Cl	KCC2 mod -5.74 | KCC2 sec1 inactive | KCC2 bumet counter inactive | KCC2 secondary2 inactive | HEK293 Tl flux inactive | KCC2 ouabain inactive | HEK293 Tl flux2 inactive
CC1Cc2ccccc2N1C(=O)CSc1nc(-c2ccco2)cc(C(F)(F)F)n1 (stereo not given)	none (no result: KCC2 mod, INS promoter inh) | KCC2 sec1 inactive | KCC2 bumet counter inactive | KCC2 secondary2 inactive | HEK293 Tl flux inactive | KCC2 ouabain inactive | HEK293 Tl flux2 inactive
Cn1c(Cn2nnc3ccccc32)nnc1SCC(=O)c1ccc(F)cc1	none (no result: ROMK primary)
CCCN(CC1CC1)C(=O)COC(=O)c1ccc2c(c1)C(=O)N(c1ccc(OCC)cc1)C2=O	none
Cc1[nH]n2c(=O)cc(C(C)C)nc2c1-c1ccccc1	KCC2 mod 6.66 (no result: INS promoter inh, ROMK primary) | KCC2 sec1 inconclusive | KCC2 bumet counter 0.0153 | KCC2 secondary2 inconclusive | HEK293 Tl flux inconclusive | KCC2 ouabain inconclusive | HEK293 Tl flux2 inactive
Cc1ccc(S(=O)(=O)NC(=O)Nc2nnc(C)s2)cc1	none (no result: KCC2 mod, ROMK primary)
CC(C)(O)CNC(=O)Nc1ccc(Cl)c(Cl)c1	none (no result: INS promoter inh, L major viab, WT yeast gro inh)
Cc1nc(C(=O)NNC(=O)c2cccc(Cl)c2)c(C(F)(F)F)o1	KCC2 mod 11.3 (no result: INS promoter inh, L major viab, ROMK primary, WT yeast gro inh) | KCC2 sec1 0.0126 | KCC2 bumet counter 0.0192 | KCC2 secondary2 inactive | HEK293 Tl flux inconclusive | KCC2 ouabain inactive | HEK293 Tl flux2 0.0115
Oc1oc(-c2ccccc2)nc1/C=N/c1nccs1	KCC2 mod 14 (no result: ROMK primary) | KCC2 sec1 0.016 | KCC2 bumet counter 0.082 | KCC2 secondary2 inactive | HEK293 Tl flux 0.017 | KCC2 ouabain 0.044 | HEK293 Tl flux2 0.012
O=C(CN1CCN(S(=O)(=O)c2ccc(Cl)cc2)CC1)Nc1ccc2c(c1)CCC2	none | KCC2 sec1 inactive | KCC2 bumet counter inactive | KCC2 secondary2 inactive | HEK293 Tl flux inactive | KCC2 ouabain inactive | HEK293 Tl flux2 inactive
CCc1ccccc1NC(=O)N1CCCC(CCC(=O)N(C)CCc2ccccn2)C1 (stereo not given)	none (no result: Ins promoter up, KCC2 mod)
O=C(CCc1nc2ccccc2s1)N1CCN(S(=O)(=O)c2cccs2)CC1	KCC2 mod -4.11 | KCC2 sec1 inactive | KCC2 bumet counter inactive | KCC2 secondary2 inactive | HEK293 Tl flux inactive | KCC2 ouabain inactive | HEK293 Tl flux2 inactive
Cc1csc(NC(=O)CSc2nnc(-c3cccs3)n2C)n1	KCC2 mod -3.01 (no result: INS promoter inh) | KCC2 sec1 inactive | KCC2 bumet counter inactive | KCC2 secondary2 inactive | HEK293 Tl flux inactive | KCC2 ouabain inactive | HEK293 Tl flux2 inactive
COc1ccc(C(=O)N2N=C(c3ccccc3)CC2(O)C(F)(F)F)cc1 (stereo not given)	KCC2 mod 11 (no result: INS promoter inh) | KCC2 sec1 inactive | KCC2 bumet counter 0.017 | KCC2 secondary2 inactive | HEK293 Tl flux 0.014 | KCC2 ouabain 0.026 | HEK293 Tl flux2 0.017
Cc1nn(-c2ccccc2)c2sc(-c3n[nH]c(=S)o3)cc12	KCC2 mod 6.3 (no result: INS promoter inh) | KCC2 sec1 0.014 | KCC2 bumet counter 0.028 | KCC2 secondary2 inactive | HEK293 Tl flux 0.014 | KCC2 ouabain inconclusive | HEK293 Tl flux2 0.013
